{"source": "the supplement of paper PMC11219838"}
{"tested_on": "Ditylenchus dipsaci", "experiment": "proportion of mobile D. dipsaci (mixed stage) relative to DMSO control (fraction of DMSO control); higher = more viable, less nematicidal, active = 0.86 or less; extreme values may be limits of the assay", "settings": "60 µM; 5 days; temperature: 20 °C", "in_short": "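Mobility values are relative to DMSO controls and are averages of two biological replicates. For each well of a 96-well plate, about 20 D. dipsaci worms, grown on pea plants in Gamborg B-5 agar and funnel-extracted into water, were dispensed in distilled water. Plates received pinned compound at 60 µM final with 0.6% v/v DMSO and were sealed and shaken at 200 rpm for 5 days at 20 °C before 2 µL 1 M NaOH was added and mobile worms were scored by microscope.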"}
{"smiles": "COc1ccccc1-c1nc(-c2ccc(Br)cc2)no1", "proportion of mobile D. dipsaci": "1 (inactive)"}
{"smiles": "CC(C)Oc1ccc(-c2nc(-c3cccnc3)no2)cc1", "proportion of mobile D. dipsaci": "0.675 (active)"}
{"smiles": "COC(=O)c1ccc(CSc2nnc(-c3ccncc3)o2)cc1", "proportion of mobile D. dipsaci": "1 (inactive)"}
{"smiles": "Cc1ccc(-c2nnc(SCC(=O)Nc3ccccc3)o2)cc1", "proportion of mobile D. dipsaci": "1 (inactive)"}
{"smiles": "COc1nc(-c2ccc(C)cc2)ccc1-c1noc(-c2cccc(C)c2)n1", "proportion of mobile D. dipsaci": "1 (inactive)"}
{"smiles": "COc1ccc(CC(=O)Nc2ccc(-c3noc(-c4ccccc4Br)n3)cc2)cc1", "proportion of mobile D. dipsaci": "1 (inactive)"}
{"smiles": "Clc1cc(Br)ccc1OCc1nc(-c2cccnc2)no1", "proportion of mobile D. dipsaci": "1 (inactive)"}
{"smiles": "O=C(CSc1nnc(-c2ccccc2)o1)Nc1ccccc1F", "proportion of mobile D. dipsaci": "1 (inactive)"}
{"smiles": "O=C(CSc1nnc(-c2ccccc2)o1)Nc1ccccc1C(F)(F)F", "proportion of mobile D. dipsaci": "1 (inactive)"}
{"smiles": "O=C(CSc1nnc(-c2ccco2)o1)NC1CCCCC1", "proportion of mobile D. dipsaci": "1 (inactive)"}
{"smiles": "COc1ccc(Cl)cc1-c1noc(COc2ccc(Cl)cc2)n1", "proportion of mobile D. dipsaci": "1 (inactive)"}
{"smiles": "Cc1cccc(OC(C)c2nc(-c3cccnc3)no2)c1", "note": "(centres undefined)", "proportion of mobile D. dipsaci": "1 (inactive)"}
{"smiles": "c1ccc(COc2cccc(-c3nc(-c4ccccn4)no3)c2)cc1", "proportion of mobile D. dipsaci": "1 (inactive)"}
{"smiles": "Cc1ccc(-c2nnc(SCC(=O)Nc3nccs3)o2)cc1", "proportion of mobile D. dipsaci": "1 (inactive)"}
{"smiles": "CC1CCN(C(=O)CSc2nnc(-c3cccc(Cl)c3)o2)CC1", "proportion of mobile D. dipsaci": "1 (inactive)"}
{"smiles": "CCOc1nc(-c2ccccc2)ccc1-c1noc(-c2cccc(C)c2)n1", "proportion of mobile D. dipsaci": "1 (inactive)"}
{"smiles": "COc1nc(C)ccc1-c1noc(-c2ccc(C(C)(C)C)cc2)n1", "proportion of mobile D. dipsaci": "1 (inactive)"}
{"smiles": "CCOc1ccc(-c2nc(-c3ccc(Cl)cc3)no2)cc1", "proportion of mobile D. dipsaci": "1 (inactive)"}
{"smiles": "Cc1cc(OCc2nc(-c3ccccn3)no2)c(C)cc1Br", "proportion of mobile D. dipsaci": "1 (inactive)"}
{"smiles": "CCOC(=O)c1sc(NC(=O)CSc2nnc(-c3ccc(Cl)cc3)o2)c(C(=O)OCC)c1C", "proportion of mobile D. dipsaci": "1 (inactive)"}
{"smiles": "CC(=O)Nc1ccc(-c2nc(-c3ccccc3)no2)cc1", "proportion of mobile D. dipsaci": "1 (inactive)"}
{"smiles": "Cc1ccc(NC(=O)CSc2nnc(-c3ccccc3)o2)cc1C", "proportion of mobile D. dipsaci": "1 (inactive)"}
{"smiles": "Clc1cccc(-c2nc(-c3cccnc3)no2)c1", "proportion of mobile D. dipsaci": "1 (inactive)"}
{"smiles": "COc1ccc(Cl)cc1-c1noc(COc2ccccc2)n1", "proportion of mobile D. dipsaci": "1 (inactive)"}
{"smiles": "COc1ccc(Cl)cc1-c1noc(-c2ccc(Cl)cc2)n1", "proportion of mobile D. dipsaci": "1 (inactive)"}
{"smiles": "Fc1ccc(-c2noc(-c3ccc(Cl)cc3)n2)cc1", "proportion of mobile D. dipsaci": "1 (inactive)"}
{"smiles": "Clc1cc(Br)ccc1OCc1nc(-c2ccccc2)no1", "proportion of mobile D. dipsaci": "1 (inactive)"}
{"smiles": "Cc1ccc(-c2noc(-c3cccc(C)c3)n2)cc1", "proportion of mobile D. dipsaci": "1 (inactive)"}
{"smiles": "Clc1ccc(SCc2nc(-c3cccnc3)no2)cc1", "proportion of mobile D. dipsaci": "1 (inactive)"}
{"smiles": "COc1ccccc1-c1nnc(SCC(=O)Nc2ccccc2Cl)o1", "proportion of mobile D. dipsaci": "1 (inactive)"}
{"smiles": "Cn1c(SCc2ccc(Cl)cc2)nnc1-c1ccco1", "proportion of mobile D. dipsaci": "1 (inactive)"}
{"smiles": "COc1cccc(-c2noc(COc3cc(C)cc(C)c3)n2)c1", "proportion of mobile D. dipsaci": "1 (inactive)"}
{"smiles": "Clc1ccc(OCc2nc(-c3ccccc3)no2)c(Cl)c1", "proportion of mobile D. dipsaci": "1 (inactive)"}
{"smiles": "COc1ccc(-c2nnc(SCC(=O)c3ccccc3)o2)cc1", "proportion of mobile D. dipsaci": "1 (inactive)"}
{"smiles": "CCN(CC)C(=O)CSc1nnc(-c2ccc(Br)cc2)o1", "proportion of mobile D. dipsaci": "1 (inactive)"}
{"smiles": "CCOC(=O)c1sc(NC(=O)CSc2nnc(-c3ccc(Cl)cc3)o2)c(C#N)c1C", "proportion of mobile D. dipsaci": "1 (inactive)"}
{"smiles": "O=C(CSc1nnc(-c2cccc(Cl)c2)o1)NC1CCCCC1", "proportion of mobile D. dipsaci": "1 (inactive)"}
{"smiles": "COc1ccc(-c2noc(-c3ccc(C)c(C)c3)n2)cc1", "proportion of mobile D. dipsaci": "1 (inactive)"}
{"smiles": "Cc1ccccc1CSc1nnc(-c2ccco2)n1C", "proportion of mobile D. dipsaci": "0.75 (active)"}
